The entries come from a sample that favours hits as a whole.
Tg IFNy HTS – T. gondii growth inhibition with IFN-gamma, primary screen, cell-based | Toxoplasma gondii growth in IFN-gamma-treated host cells; active compounds read low | activity change, negative = inhibition, % (concentration not given with the values) | 69,000 compounds, 3.8% hits; in the data active = activity change below about -70%, passing the limit was not always enough;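 also: host cells are HeLa cells infected with Toxoplasma gondii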
The depositor's hits bear a star; ! = not confirmed by another sample.

SMILES	Tg IFNy HTS
O=C(NC1CCN(Cc2ccccc2)CC1)c1ccc(-n2cccn2)cc1	4.2
N#CC(C#N)=C(N)/C(C#N)=C/c1cc(O)c(O)c(O)c1	-7.0
Cc1c(-c2ccc(O)cc2)n(Cc2ccc(OCCN3CCCCCC3)cc2)c2ccc(O)cc12	-76.1*
Nc1cc(C(=O)NCC(c2ccc(Cl)cc2)N2CCCC2)[nH]n1 (stereo unspecified)	-1.1
CN(C)C(=O)NC1CC2(CCN(Cc3ccsc3)CC2)C1	21.3
OCC1CCN(Cc2cc3n(n2)CCCNC3)CC1	2.8
CCN1c2cc(C)ccc2-n2cccc2C12CCN(S(=O)(=O)c1c(C)cc(C)cc1C)CC2	-117.7*
c1ccc(-n2cc(CN3CCN(c4ncnc5ccccc45)CC3)cn2)cc1	-53.4
CC(=O)CCc1c(C)c2cccc(C)c2[nH]c1=O	25.3
O=C(O)C1CC2(CCNCC2)CN1C(=O)CCc1ccc(F)cc1 (stereo unspecified)	1.5
O=C(CN1CCN(S(=O)(=O)N2CCCC2)CC1)Nc1ccc(N2CCCC2)cc1	1.5
NC(=O)c1[nH]c(C2CCCN(C(=O)COc3ccccc3)C2)nc1-c1ccccc1 (stereo unspecified)	-22.7
Cc1ccc(S(=O)(=O)Nc2cc(C(C)(C)C)sc2C#N)cc1	1.2
COc1cc(C(F)(F)F)nc2ccc(C#CCOC(=O)Nc3cccc(Cl)c3)cc12	-108.7*
CCn1ccc2ccc(CCC(=O)N3CCN(c4ccccn4)CC3)cc21	90.8
COc1cc([C@@H]2c3cc4c(cc3C(OC3O[C@@H]5COC(C)O[C@H]5[C@H](O)[C@H]3O)C3COC(=O)[C@@H]32)OCO4)cc(OC)c1O (stereo partly specified)	-69.7
Cn1ccnc1-c1ccc(N2CCCC(CO)(Cc3ccccc3F)C2)nn1 (stereo unspecified)	15.9
c1ccc(-c2nnc3n2C2(CCCCC2)Cc2ccccc2-3)cc1	-65.6
CCOc1ccc(-c2nc3c(s2)CN(S(=O)(=O)c2cccc(F)c2)CC3)cc1	33.3
FC(F)(F)CCc1ccnc(NCc2ccc3c(c2)OCO3)n1	-4.9
CCOC(=O)c1[nH]c(C)c(C(=O)OCC)c1C	146.1
CC(NC(=O)CSCc1ccccc1Cl)c1nn[nH]n1 (stereo unspecified)	11.1
O=C(Nc1ccc(Cl)cc1)c1nc2c(s1)CCN(c1ncccn1)CC2	-18.0
OC1(c2ccc(Cl)c(Cl)c2)CSc2nc3cc(C(F)(F)F)ccc3n21 (stereo unspecified)	-83.6*
CC(C)COCC(CN(Cc1ccccc1)c1ccccc1)N1CCCC1 (stereo unspecified)	-76.1*!
SMILES	Tg IFNy HTS
CC(=O)O[C@]1(C(C)=O)CC[C@H]2[C@@H]3C=C(C)C4=CC(=O)CC[C@@H]4[C@H]3CC[C@@]21C	-20.6
O=C(Nc1ccc2c(c1)CN(Cc1ccccc1)C2)c1nc2ncccn2n1	-77.5*
CC(C)(C)c1nc(-c2ccc(C(F)(F)F)cc2)c2c(C(F)(F)F)cccc2n1	28.3
COc1ccc(OC)c(CNC(=O)Cn2ncc3c(N4CCC(C)CC4)ncnc32)c1	261.4
COc1ccc(NC(C)C(=O)Nc2nc(C)cs2)c(OC)c1 (stereo unspecified)	79.0
CN1CCC2(CC1)CN(Cc1ccc(C3CCCCO3)o1)CCCN2C (stereo unspecified)	3.1
CNC(=O)CN1C(=O)CCC12CCCN(Cc1cnc[nH]1)C2 (stereo unspecified)	277.3
C[C@@H]1CCCCO[C@@H](CN(C)Cc2ccncc2)[C@H](C)CN([C@H](C)CO)C(=O)c2cc(NS(=O)(=O)c3ccc(Cl)cc3)ccc2O1	-104.6*
O=C(CN1C(=O)CCc2cc(Br)ccc21)Nc1cccc2c1CCCC2	164.0
CCc1nc(CNC(=O)c2cn(C(CC)c3ccc(F)cc3)nn2)no1 (stereo unspecified)	-42.9
COCCC1CCCCN1Cc1ccc(S(C)(=O)=O)cc1 (stereo unspecified)	-5.2
Cc1cc(C)nc(CN2CCC3(CCCO3)CCC2=O)n1 (stereo unspecified)	-15.6
CCOc1ccc2nc(SCC)[nH]c2c1	54.4
COc1ccccc1CNc1nc(-c2nnc(-c3ccccc3)o2)nc2ccccc12	-96.0*
Cc1cc(C)n(C(C)CC(=O)N2CCCC3(CNC(=O)c4ccccc4O3)C2)n1 (stereo unspecified)	-8.5
CC(=O)N1CCC(C(=O)NCc2ccccc2)(N(C(=O)c2ccc(Br)cc2)c2ccc(C)cc2)CC1	62.7
COc1ccc(S(=O)(=O)N(C)C[C@H]2Oc3ccc(NC(=O)Nc4ccc(C(F)(F)F)cc4)cc3C(=O)N([C@H](C)CO)C[C@@H]2C)cc1	-42.0
COC(=O)c1c(NCc2ccco2)c2cccc(Cl)c2[nH]c1=O	0.4
